The text below walks through data of PubChem BioAssay (NCATS).

Inconclusive results are not listed. Calls of active or inactive are those of the source. Unless noted, calls follow the shape of the dose curve; as a rule, active = well fitted curve in the direction sought with a large enough effect; inconclusive = small, poorly fitted or top-dose-only effect, or another doubt; inactive = no such curve, though single readings can be large; an effect the other way counts as inactive or inconclusive. *1 amine or outer side, *2 acyl side, *3 side chain or, on linkers, in order; H or OH if unused. Where a SMILES comes first, the peptide text is derived from it. [ ]: non-standard residue; d: D form. The star is where a group is joined. ξ: configuration not given here. X9 = CCC(C)(N*)C(=O)C1CC[C@@H](C(=O)N[C@@H](Cc2ccccc2)C(=O)NCC(=O)O)N1; X8 = O=C([C@@H]1CC(O)CN1[*:1])[*:2]; X13 = O=C(C(CC(O)CO)O[*:1])[*:2]; aIle = CC[C@@H](C)[C@H](N)C(=O)O; Thr(3ξ) = CC(O)[C@H](N)C(=O)O; NMeV = CN[CH](C(=O)O)C(C)C; Hexanoyl = CCCCCC(=O)*; NMeA = CN[CH](C)C(=O)O; ξIva = CCC(C)(N)C(=O)O; Aib = CC(C)(N)C(=O)O; βAla = NCCC(=O)O

For test [1], the target named is Calcium and integrin-binding protein 1 (Homo sapiens) (UniProt Q99828). As to the kind of experiment: Primary qHTS for Identification of Calcium Integrin Binding Protein 1 (CIB1) Competitor (AID 1508620).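 Also: GST tagged CIB1 binding a fluorescein labelled alphaIIb integrin peptide tracer; top concentration of the series differs between compounds; % is scaled to controls: 0 for no effect and ±100 for the full control effect.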 An outline of the steps:
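Fluorescence polarization competition: GST-tagged CIB1 (1 uM final) preincubated with compound 15 min at room temperature, then FITC-labelled alphaIIb peptide (100 nM final) added. After 15 min at room temperature, polarization read at Ex 480/Em 540.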

In test [2] the target is Cytochrome P450 2C9 (Homo sapiens) (UniProt P11712). Description: Cytochrome P450 family 2 subfamily C member 9 (CYP2C9) small molecule antagonists: luciferase biochemical (cell-free) qHTS assay (AID 1645842; active = well fitted curve in the direction sought with a large enough effect in the repeat runs; an effect the other way counts as inactive or inconclusive; also: nearly all actives have a fitted effect of over 55% in size; also: potency is read from the fitted curve at half-maximal effect; as to activity change, negative = inhibition: % is scaled to controls: 0 for no effect and ±100 for the full control effect). An outline of the steps: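 P450-Glo CYP2C9 system: proluciferin substrate with enzyme in mix containing 0.4% BSA, 10 min at room temperature, then NADPH regeneration solution added and incubated 1 h at 37C. Detection reagent stopped reaction; luminescence read after 20 min as RLU.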
A general note: In qHTS, concentration-response curves come from the screen itself.

Test [3] in a line: Primary qHTS for inhibitors of nuclear receptor binding SET domain protein 2 (NSD2) in an isogenic RCH-ACV NSD2 p.E1099K mutant (9B) (AID 1645876). Also: nearly all actives have a fitted effect of over 70% in size. Also: potency is read from the fitted curve at half-maximal effect. As to activity change, negative = viability loss: % is scaled to controls: 0 for no effect and ±100 for the full control effect.
A short description of test [4]: Primary qHTS for inhibitors of nuclear receptor binding SET domain protein 2 (NSD2) in an RCH-ACV wild type WT cells (2C) (AID 1645877). Also: nearly all actives have a fitted effect of over 70% in size. Also: potency is read from the fitted curve at half-maximal effect.
Test [5] has as its target Rap guanine nucleotide exchange factor 3 (Homo sapiens) (UniProt O95398). As to the kind of experiment: Confirmatory qHTS for agonist of cAMP-regulated guanine nucleotide exchange factor 3 (EPAC1) (AID 1645881).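 Also: EPAC1 catalysed release of BODIPY-GDP from Rap1B seen as fluorescence loss; 100% = effect of cAMP agonist control; nearly all actives have a fitted effect of over 75% in size.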
Test [6] deals with Rap guanine nucleotide exchange factor 4 (Homo sapiens) (UniProt Q8WZA2). As to the kind of experiment: Confirmatory qHTS for agonist of cAMP-regulated guanine nucleotide exchange factor 4 (EPAC2) (AID 1645884).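 Also: nucleotide exchange releases bodipy-GDP from Rap1 and this lowers its fluorescence; % is scaled to controls: 0 for no effect and ±100 for the full control effect; nearly all actives have a fitted effect of over 65% in size.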
The target is the same in test [7]. Description: Confirmatory qHTS for antagonist of cAMP-regulated guanine nucleotide exchange factor 4 (EPAC2) (AID 1645885). Also: nearly all actives have a fitted effect of over 25% in size. Conditions: outcome: dose series up to 114 µM.
Test [8] concerns the target Rap guanine nucleotide exchange factor 3 (Homo sapiens) (UniProt O95398). As to the kind of experiment: Counterscreen qHTS for antagonist of cAMP-regulated guanine nucleotide exchange factor 3 (EPAC1) (AID 1645888).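 Also: fluorescence loss as bound BODIPY-GDP is released from Rap1B; % of control where 0% means no effect.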 The method in brief: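 Rap1B–BODIPY-GDP (250 nM) with 50 uM GDP; compounds pin-transferred to 9.74 nM–152 uM final (activator) or from 7.32 nM upwards (inhibitor). Fluorescence Ex/Em 480/540 nm read at 5 and 30 min, then after adding cAMP or buffer, at room temperature.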

The target of test [9] is N-terminal Xaa-Pro-Lys N-methyltransferase 1 (Homo sapiens) (UniProt Q9BV86). Description: Confirmatory qHTS for Inhibitors of N-terminal methyltransferase 1 (NTMT1): MTaseGlo Assay (AID 1645874). Also: nearly all actives have a fitted effect of over 65% in size. Also: potency is read from the fitted curve at half-maximal effect.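 As to activity change, negative = inhibition: luminescence from SAH made as NTMT1 methylates SPKRIA peptide using SAM; 0% = DMSO control and -100% = no-enzyme control.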 The method in brief: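 Room-temperature NTMT1 reaction, 30 min, with 100 uM SAM and 1 uM SPKRIA substrate; enzyme 125 nM. Read-out: MTase-Glo luminescence, normalized to no-enzyme and DMSO controls.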

Test [10] addresses Catechol O-methyltransferase (Homo sapiens) (UniProt P21964). Description: Confirmatory Screen for Target Class Profiling of Small Molecule Inhibitors of Methyltransferases (AID 1745852; calls by dose curve; also: potency is read from the fitted curve at half-maximal effect). Conditions: MTase-Glo luminescence, SAH detection, recombinant enzyme; measured here: COMT max response; stronger effect = lower value.
For test [11], the target named is Guanidinoacetate N-methyltransferase (Homo sapiens) (UniProt Q14353). The description is as above. The following applies: MTase-Glo luminescence, SAH detection, recombinant enzyme; activity change, negative = inhibition: at 57.3 µM (top of the series) unless noted.
The target in test [12] is Nicotinamide N-methyltransferase (Homo sapiens) (UniProt P40261). The description is as above. Conditions: MTase-Glo luminescence, SAH detection, recombinant enzyme; measured here: NNMT max response; stronger effect = lower value.
Test [13] concerns the target Phenylethanolamine N-methyltransferase (Homo sapiens) (UniProt P11086). The description is as above. The following applies: MTase-Glo luminescence, SAH detection, recombinant enzyme; measured here: PNMT max response; stronger effect = lower value.

Sequence of Calcium and integrin-binding protein 1 (Homo sapiens) (Q99828 whole entry, looked up): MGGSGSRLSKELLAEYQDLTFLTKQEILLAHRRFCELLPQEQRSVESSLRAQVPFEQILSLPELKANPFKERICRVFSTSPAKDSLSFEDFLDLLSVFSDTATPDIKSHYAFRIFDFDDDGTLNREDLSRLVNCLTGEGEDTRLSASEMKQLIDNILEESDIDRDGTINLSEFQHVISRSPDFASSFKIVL
Sequence of Cytochrome P450 2C9 (Homo sapiens) (P11712 whole entry, looked up): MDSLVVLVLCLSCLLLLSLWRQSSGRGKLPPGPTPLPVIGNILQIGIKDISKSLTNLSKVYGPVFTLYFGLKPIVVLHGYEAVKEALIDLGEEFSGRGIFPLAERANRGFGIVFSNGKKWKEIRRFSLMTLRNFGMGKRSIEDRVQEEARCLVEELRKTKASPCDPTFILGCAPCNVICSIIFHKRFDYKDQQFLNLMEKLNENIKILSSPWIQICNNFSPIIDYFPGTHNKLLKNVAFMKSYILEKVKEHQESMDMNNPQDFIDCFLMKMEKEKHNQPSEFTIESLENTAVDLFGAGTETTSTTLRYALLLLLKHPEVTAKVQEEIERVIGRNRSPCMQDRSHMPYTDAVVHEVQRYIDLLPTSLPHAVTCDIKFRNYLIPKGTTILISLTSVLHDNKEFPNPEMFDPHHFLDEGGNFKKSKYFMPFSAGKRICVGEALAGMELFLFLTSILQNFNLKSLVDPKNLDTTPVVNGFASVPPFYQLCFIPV
Sequence of Rap guanine nucleotide exchange factor 4 (Homo sapiens) (Q8WZA2 whole entry, looked up): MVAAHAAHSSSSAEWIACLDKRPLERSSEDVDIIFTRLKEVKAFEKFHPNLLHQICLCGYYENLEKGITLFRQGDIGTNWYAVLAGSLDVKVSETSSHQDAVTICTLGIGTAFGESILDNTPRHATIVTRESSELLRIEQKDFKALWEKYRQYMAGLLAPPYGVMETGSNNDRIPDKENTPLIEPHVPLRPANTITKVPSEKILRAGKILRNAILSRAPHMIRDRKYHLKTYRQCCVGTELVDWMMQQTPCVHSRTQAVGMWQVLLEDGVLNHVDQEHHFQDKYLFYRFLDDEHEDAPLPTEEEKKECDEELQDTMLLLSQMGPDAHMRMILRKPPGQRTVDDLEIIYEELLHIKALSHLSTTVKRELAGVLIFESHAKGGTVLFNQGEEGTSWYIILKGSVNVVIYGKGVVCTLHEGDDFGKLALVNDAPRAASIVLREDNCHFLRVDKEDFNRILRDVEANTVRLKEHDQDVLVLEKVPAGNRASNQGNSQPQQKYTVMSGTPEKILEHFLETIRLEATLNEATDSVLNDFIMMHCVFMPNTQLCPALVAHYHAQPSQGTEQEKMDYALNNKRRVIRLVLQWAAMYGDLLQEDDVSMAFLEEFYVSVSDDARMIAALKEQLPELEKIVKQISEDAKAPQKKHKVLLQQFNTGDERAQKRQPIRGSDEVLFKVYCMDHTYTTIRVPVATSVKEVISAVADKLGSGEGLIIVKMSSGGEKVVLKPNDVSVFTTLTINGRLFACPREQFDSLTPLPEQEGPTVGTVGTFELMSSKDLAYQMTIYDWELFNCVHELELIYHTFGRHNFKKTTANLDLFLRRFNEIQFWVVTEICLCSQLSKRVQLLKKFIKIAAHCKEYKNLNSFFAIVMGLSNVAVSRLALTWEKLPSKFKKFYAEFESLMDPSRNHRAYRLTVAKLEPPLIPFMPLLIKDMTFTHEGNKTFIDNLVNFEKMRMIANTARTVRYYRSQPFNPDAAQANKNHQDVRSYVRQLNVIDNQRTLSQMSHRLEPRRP
Sequence of N-terminal Xaa-Pro-Lys N-methyltransferase 1 (Homo sapiens) (Q9BV86 whole entry, looked up): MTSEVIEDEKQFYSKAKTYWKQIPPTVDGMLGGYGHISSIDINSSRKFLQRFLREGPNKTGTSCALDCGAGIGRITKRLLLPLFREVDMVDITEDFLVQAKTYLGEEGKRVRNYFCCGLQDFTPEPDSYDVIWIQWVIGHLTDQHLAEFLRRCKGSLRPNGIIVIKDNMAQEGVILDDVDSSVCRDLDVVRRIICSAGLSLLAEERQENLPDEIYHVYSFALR
Sequence of Rap guanine nucleotide exchange factor 3 (Homo sapiens) (O95398 whole entry, looked up): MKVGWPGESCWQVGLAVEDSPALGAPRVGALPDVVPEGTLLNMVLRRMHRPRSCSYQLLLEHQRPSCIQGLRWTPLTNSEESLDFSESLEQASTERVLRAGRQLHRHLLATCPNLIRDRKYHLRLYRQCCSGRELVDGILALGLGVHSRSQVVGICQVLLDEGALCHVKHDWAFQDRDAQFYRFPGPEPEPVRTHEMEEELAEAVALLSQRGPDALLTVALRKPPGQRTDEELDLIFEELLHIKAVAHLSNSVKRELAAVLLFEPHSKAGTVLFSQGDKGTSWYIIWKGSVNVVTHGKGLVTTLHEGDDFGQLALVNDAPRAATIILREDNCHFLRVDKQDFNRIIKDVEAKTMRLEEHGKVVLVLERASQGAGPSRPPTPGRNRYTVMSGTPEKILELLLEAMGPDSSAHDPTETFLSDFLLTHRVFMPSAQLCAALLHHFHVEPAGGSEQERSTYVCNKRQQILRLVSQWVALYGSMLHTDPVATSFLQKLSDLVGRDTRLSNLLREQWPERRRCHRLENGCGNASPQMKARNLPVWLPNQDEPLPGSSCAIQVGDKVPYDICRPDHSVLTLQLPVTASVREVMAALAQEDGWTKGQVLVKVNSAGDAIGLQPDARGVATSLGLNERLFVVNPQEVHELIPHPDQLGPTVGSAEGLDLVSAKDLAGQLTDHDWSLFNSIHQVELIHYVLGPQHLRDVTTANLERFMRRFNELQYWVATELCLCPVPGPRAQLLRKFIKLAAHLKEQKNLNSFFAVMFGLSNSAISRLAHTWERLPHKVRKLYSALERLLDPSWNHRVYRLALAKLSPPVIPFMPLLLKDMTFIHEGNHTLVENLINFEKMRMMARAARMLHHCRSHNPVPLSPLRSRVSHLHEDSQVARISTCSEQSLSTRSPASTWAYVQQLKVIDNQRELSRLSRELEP
Sequence of Nicotinamide N-methyltransferase (Homo sapiens) (P40261 whole entry, looked up): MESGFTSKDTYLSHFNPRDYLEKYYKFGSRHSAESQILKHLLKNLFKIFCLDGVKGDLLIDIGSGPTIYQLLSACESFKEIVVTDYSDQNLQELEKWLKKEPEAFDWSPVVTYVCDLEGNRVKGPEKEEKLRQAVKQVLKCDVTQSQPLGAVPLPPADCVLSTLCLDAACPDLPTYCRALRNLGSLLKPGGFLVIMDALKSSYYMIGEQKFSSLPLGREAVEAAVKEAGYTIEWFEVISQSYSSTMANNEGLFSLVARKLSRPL
Sequence of Phenylethanolamine N-methyltransferase (Homo sapiens) (P11086 whole entry, looked up): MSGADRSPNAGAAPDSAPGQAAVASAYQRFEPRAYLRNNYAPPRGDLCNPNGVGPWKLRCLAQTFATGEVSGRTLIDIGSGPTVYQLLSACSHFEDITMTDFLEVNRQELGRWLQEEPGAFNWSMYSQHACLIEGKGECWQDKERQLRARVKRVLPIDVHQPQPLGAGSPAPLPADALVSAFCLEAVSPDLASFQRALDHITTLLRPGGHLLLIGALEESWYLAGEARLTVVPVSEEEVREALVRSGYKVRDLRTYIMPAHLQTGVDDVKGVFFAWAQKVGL
Sequence of Catechol O-methyltransferase (Homo sapiens) (P21964 whole entry, looked up): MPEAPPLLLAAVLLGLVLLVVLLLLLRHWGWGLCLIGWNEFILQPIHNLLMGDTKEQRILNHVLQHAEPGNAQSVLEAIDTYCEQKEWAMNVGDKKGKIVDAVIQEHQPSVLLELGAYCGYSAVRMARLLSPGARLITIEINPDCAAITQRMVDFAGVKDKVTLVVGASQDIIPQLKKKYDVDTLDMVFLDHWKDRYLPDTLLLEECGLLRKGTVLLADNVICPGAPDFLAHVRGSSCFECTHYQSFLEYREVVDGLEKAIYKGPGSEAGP

In the case of `CC(C)Oc1ccc(-c2nc(-c3cccc4c3CCC4NCCC(=O)O)no2)cc1C#N` (centres undefined), the Potency result in [1], in [2], in [3] and in [4] was “inactive” each time.

As to `CCCCCC(=O)N1CCC[C@H]1C(=O)N[C@@H](Cc1ccc(O)cc1)C(=O)OC` (Hexanoyl-Pro-Tyr-OMe), the Potency result in test [1], in test [3] and in test [4] was “inactive” each time. Also, the Potency in test [2] is 2.39 µM (active).

Regarding `COc1cccc(CNc2ccc(S(=O)(=O)Nc3nc4ccccc4s3)cc2)c1O`, the Potency result in test [1], in test [3] and in test [4] was “inactive” each time. Besides, the Potency in test [2] is 6.74 µM (active).

As to `NC(=O)c1ccc(F)c2c1C[C@@H](N(C1CCC1)C1CCC1)CO2`, the Potency result in test [1], in test [2], in [3] and in test [4] was “inactive” each time.

Take `Cc1cccc(NC(=O)CN2CCC(c3ccccn3)CC2)c1`: the Potency result in test [1], in test [3] and in test [4] was “inactive” throughout. For the same compound, in test [2], the Potency is 3.38 µM (active).

With `CCCN(CCN1CCN(c2ccccc2OC)CC1)C1CCc2ncsc2C1` (centres undefined), the Potency result in test [1], in test [2], in test [3] and in test [4] was “inactive” throughout.

Consider `COc1cc(OC)cc(-c2ccc3c(-c4ccc(F)cc4)[nH]nc3n2)c1`, for which the Potency result in test [1], in test [3] and in test [4] was “inactive” in each case. In test [2], the Potency is 7.56 µM (active).

As to `Cc1oc(S(=O)(=O)N2CCCCC2)cc1NC(=O)Nc1ccccc1`, the Potency result in test [1], in test [3] and in test [4] was “inactive” in each case. Also, the Potency in [2] was 6.01 µM (active).

Regarding `Cc1nc2cc(-c3cc(F)cc(C#N)c3)ccc2s1`, the Potency entry in test [1], in test [3] and in [4] was “inactive” in each case. The Potency in test [2] was 10.7 µM (active).

For the compound `CCOC(=O)C(CCc1ccccc1)NC1CCCN2CCCC(C(=O)O)N2C1=O` (centres undefined), the Potency result in test [1], in test [2], in test [3] and in test [4] was “inactive” in each case.

In the case of `CC(=O)Nc1cccc2c1c(Sc1ccc(Cl)cc1)c(C)n2CC(=O)O`, the Potency entry in [1], in test [3] and in test [4] was “inactive” each time. Moreover, the Potency in test [2] was 13.5 µM (active).

With `COc1ccc(CCc2nc3cc(-c4c(C)noc4C)ccc3n2C[C@H](C)N2CCOCC2)cc1Cl`, the Potency result in test [1] is “inactive”. The Potency in [2] is 15.1 µM (active); in test [3] it was 3.65 µM (active); in test [4], 2.58 µM (active).

As to `C=C1CCC2[C@@](C)(C(=O)O)CCC[C@@]2(C)[C@@H]1CCc1ccoc1` (some centres undefined), the Potency result in [1] and in test [3] was “inactive” throughout.

`O=C(N[C@@H]1CC[C@@H](c2cccc(F)c2F)CN(CC(F)(F)F)C1=O)N1CCC(n2c(=O)[nH]c3ncccc32)CC1`: the Potency entry in test [1] was “inactive”. Further, the figures for the Potency in test [2] and in [4] were 12 µM (active) and 16.3 µM (active), respectively.

With `C=C1CC[C@@]2(OC1)O[C@H]1CC3C4CC=C5C[C@@H](O[C@@H]6O[C@@H](C)[C@H](O)[C@@H](O)[C@H]6O)C[C@@H](O[C@@H]6O[C@H](C)[C@H](O)[C@H](O)[C@H]6O[C@@H]6O[C@@H](C)[C@H](O)[C@@H](O)[C@H]6O)[C@]5(C)C4CC[C@]3(C)[C@H]1[C@@H]2C` (some centres undefined), in test [1], the Potency result is “inactive”. For the same compound, the activity change, negative = viability loss in [3] was -22.3% [at 9.23 µM] (inactive).

In the case of `Cc1cc(C)c2nc(-c3ccccn3)cc(C(=O)Nc3ccc(S(=O)(=O)Nc4onc(C)c4C)cc3)c2c1`, the Potency result in test [1] was “inactive”. Besides, the Potency in test [2] was 26.8 µM (active). Besides, the outcome in [5], in [6] and in [8] was “inactive” in each case. Besides, in test [7], the outcome is “inactive; activator; fitted 7.5686 uM”.

For the compound `CC1(C)C[C@H]2C=C(C=O)[C@]3(C(=O)O)C[C@]3(C)[C@H]2C1`, the Potency entry in [1] and in test [3] was “inactive” in each case.

As to `CC[C@@H](C)[C@H](NC(=O)C(C)(C)NC(=O)[C@H](CCC(N)=O)NC(=O)C(C)(CC)NC(=O)[C@H](Cc1c[nH]c2ccccc12)NC(C)=O)C(=O)N[C@H](C(=O)NC(C)(C)C(=O)N[C@@H](CC(C)C)C(=O)NC(C)(C)C(=O)N1CCC[C@H]1C(=O)N[C@@H](CCC(N)=O)C(=O)NC(C)(C)C(=O)N1CC(O)C[C@H]1C(=O)NC(C)(CC)C(=O)C1CC[C@@H](C(=O)N[C@@H](Cc2ccccc2)C(=O)NCC(=O)O)N1)C(C)O` (some centres undefined) (Ac-W[ξIva]Q[Aib][aIle][Thr(3ξ)][Aib]L[Aib]PQ[Aib][X8]-X9), the activity change, negative = inhibition in test [1] was 3.33% [at 12.4 µM] (inactive). The activity change, negative = viability loss in [3] was -38.6% [at 4.96 µM] (inactive).

In the case of `C[C@H]1CC[C@@]2(OC1)O[C@H]1CC3C4CC[C@H]5C[C@@H](O[C@@H]6O[C@H](CO)[C@H](O[C@@H]7O[C@H](CO)[C@@H](O)[C@H](O[C@@H]8OC[C@@H](O)[C@H](O)[C@H]8O)[C@H]7O[C@@H]7O[C@H](CO)[C@@H](O)[C@H](O)[C@H]7O)[C@H](O)[C@H]6O)[C@H](O)C[C@]5(C)C4=CC(=O)[C@]3(C)[C@H]1[C@@H]2C` (some centres undefined), in [1], the Potency entry is “inactive”. Further, in test [3], the activity change, negative = viability loss was -21.3% [at 9.23 µM] (inactive).

`C=C1C(OC(C)=O)C(=O)C2C(C)(C)C(O)CCC2(C)C1CC(OC(C)=O)/C(C)=C/COC(C)=O` (centres undefined): the Potency result in [1] and in test [3] was “inactive” each time.

Turning to `CCC(C)C1NC(=O)C2CCCN2C(=O)C(CC(O)CO)OC(=O)CCNC(=O)C(C)N(C)C(=O)C(C(C)C)N(C)C1=O` (centres undefined) (cyclo([X13]PI[NMeV][NMeA][βAla]); configuration not given here), the Potency result in [1] and in [3] was “inactive” each time.

With `O=C(NCCN1CCCC1)c1cc(-c2ccc(CN3CCOCC3)cc2)nc2ccc(F)cc12`, the Potency result in [1], in test [9], in test [3] and in test [4] was “inactive” throughout.

`CC1(C(=O)O)CCCC2(C)C3CCC4CC3(CCC12)CC4(O)CO` (centres undefined): the Potency entry in test [1] and in test [3] was “inactive” throughout.

Turning to `On1ncc(C2CCNCC2)c1-c1cccc(-c2ccccc2)c1`, the Potency result in test [1], in test [2] and in test [4] was “inactive” each time.

For the compound `COC(=O)C(CC1(OC(=O)C(C)C)c2ccccc2N2C(=O)C(C)(C)N(O)C21)n1cnc2ccccc2c1=O` (centres undefined), the Potency entry in [1] and in test [3] was “inactive” each time.

Take `C=C1CC[C@@]2(OC1)O[C@H]1CC3[C@@H]4CC=C5C[C@@H](O)C[C@@H](O[C@@H]6OC[C@H](O)[C@H](O)[C@H]6O[C@@H]6O[C@@H](C)[C@H](O)[C@@H](O)[C@H]6O)[C@]5(C)C4CC[C@]3(C)[C@H]1[C@@H]2C` (some centres undefined): the Potency entry in test [1] and in test [3] was “inactive” throughout.

Consider `C=Cc1cc2oc(-c3ccc(O)c(F)c3)nc2cc1O`, for which the Potency entry in test [1] was “inactive”. Besides, the Potency is 31.6 µM (active) in test [9] and 30.4 µM (active) in test [11]. For the same compound, the activity was -57% in test [10], -39.5% in test [12] and -56.3% in test [13].

Take `CCCC1=CC2=C(CO1)C(=O)C(C)(O)C(OC(=O)c1c(C)cc(OC)cc1O)C2` (centres undefined): the Potency entry in test [1] and in test [3] was “inactive” in each case.

Regarding `CC1(C)CC[C@]2(C(=O)O)CC[C@]3(C)C(=CCC4[C@@]5(C)CC[C@H](O[C@@H]6O[C@H](C(=O)O)[C@@H](O)[C@H](O[C@@H]7O[C@H](CO)[C@H](O)[C@H](O)[C@H]7O)[C@H]6O[C@@H]6O[C@H](CO)[C@@H](O)[C@H](O)[C@H]6O)C(C)(C)C5CC[C@]43C)[C@@H]2C1` (some centres undefined), in test [1], the activity change, negative = inhibition was 10.7% [at 12.4 µM] (inactive). The activity change, negative = viability loss in test [3] was -9.66% [at 4.96 µM] (inactive).
